Source: PubChem BioAssay
Only some compounds are listed: those with a hit (about 6.1% of all), similar ones and a draw of the others.
PK Bst – pyruvate kinase (B. stearothermophilus) modulation; purified pyruvate kinase, luminescence ATP production; ribose 5-phosphate activator present at AC10; actives 1.2% (n = 51,000); Potency, µM; in the data active = potency below about 11 µM; inconclusive = mostly about 12 µM to 25 µM;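 the screen sought inhibitors and activators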;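 note: scaled between full activation by ribose 5 phosphate and full inhibition by luteolin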
ERK AVP inh – vasopressin-driven ERK pathway inhibition; HEK293-V1b, vasopressin-stimulated pERK AlphaScreen; Potency, µM (doses to about 57.5 µM), for the others: at the top dose activity, negative = inhibition, actives largely listed as inhibitors; actives 0.99% (n = 72,000); note: % is set by controls: 0 for no effect and ±100 for the full control effect; nearly all actives have a fitted effect of over 55% in size
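V1b-HEK293 cells; cpd 30 min 37C; 25 nM vasopressin 5 min; lyse 10 min; AlphaScreen beads 5 hr RT. Normalized to DMSO basal and 25 nM vasopressin; AC50 by Hill fit.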
FLuc inh – inhibitors of firefly luciferase | AID 411 | P08659 | purified firefly luciferase, luminescence, 8 min | Potency, µM (top dose mostly 57.1 µM), without a hit: at the top dose activity change, negative = inhibition, most hits filed as inhibitors | actives 2.2% (n = 72,000); note: % is set by controls: 0 for no effect and ±100 for the full control effect; nearly all actives have a fitted effect of over 40% in size
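qHTS concentration-response profiling: light output of P. pyralis luciferase with luciferin and 10 uM ATP, imidazole buffer pH 7.2. Read by luminescence after 8-min room-temperature incubation.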
GBA mod – human lysosomal glucosylceramidase modulation. P04062. purified enzyme, resorufin glucoside fluorescence (screen aimed at inhibitors), 20 min. Potency, µM. actives 1.1% (n = 48,000). AID 360; in the data active = potency below about 15 µM; inconclusive = mostly about 16 µM to 33 µM;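 note: the screen sought inhibitors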
Target sequence (P04062 whole entry, looked up): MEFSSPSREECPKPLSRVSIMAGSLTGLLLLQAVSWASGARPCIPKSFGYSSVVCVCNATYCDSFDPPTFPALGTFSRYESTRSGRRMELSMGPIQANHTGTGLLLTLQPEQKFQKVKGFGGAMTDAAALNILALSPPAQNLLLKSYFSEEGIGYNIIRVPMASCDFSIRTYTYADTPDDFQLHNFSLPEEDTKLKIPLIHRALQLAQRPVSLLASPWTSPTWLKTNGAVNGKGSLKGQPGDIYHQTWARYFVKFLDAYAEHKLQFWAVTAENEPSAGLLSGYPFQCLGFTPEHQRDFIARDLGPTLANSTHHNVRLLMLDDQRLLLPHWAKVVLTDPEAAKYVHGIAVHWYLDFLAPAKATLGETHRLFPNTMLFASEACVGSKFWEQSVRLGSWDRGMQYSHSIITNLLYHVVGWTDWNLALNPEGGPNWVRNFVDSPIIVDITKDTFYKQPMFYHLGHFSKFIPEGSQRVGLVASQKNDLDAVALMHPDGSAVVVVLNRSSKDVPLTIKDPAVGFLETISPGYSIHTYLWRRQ
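Wild-type enzyme at 0.2 nM final in 50mM citric acid/KH2PO4, 10mM sodium taurocholate, 0.01% tween-20, pH 5.9, with resorufin beta-D-glucopyranoside at 30 uM final. Compounds titrated, 20 min at RT, red fluorescence read; AC50 from titration.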
HEK293 cAMP ctrl – counter-screen for TSHR agonists: cAMP increase in parental HEK293; parental HEK293 CNG cAMP sensor, membrane potential fluorescence; AID 938; Potency, µM (doses to about 57.1 µM), inactives show at the highest dose activation, usual class: activators; actives 2.5% (n = 73,000); note: % of control where 0% means no effect; nearly all actives have a fitted effect of over 55% in size
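Counterscreen for endogenous-receptor signalling: CNG-channel HEK 293 cells report cAMP rise by membrane depolarization. After 60 min dye equilibration with 100 uM RO 20-1724, compounds incubated 30 min before bottom-read fluorescence at 590 nm.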
TSHR agonist – TSH receptor (human) agonism. P16473. HEK293-CNG-TSHR cells (CNG channel as cAMP sensor), membrane potential dye, cAMP. Potency, µM (top dose mostly 57.1 µM), for inactives: at the top dose activation, hits mostly activators. actives 0.48% (n = 73,000). AID 926; active = well fitted activation curve with a large enough effect in the main read-out, with a control signal flat, not every such curve was filed as active; inconclusive = small, poorly fitted or top-dose-only effect, or a change in a side signal; inactive = no such curve, though single readings can be large or run the other way; % of control where 0% means no effect;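 note: the control signal comes from parental cells without the receptor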
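cAMP rise detected as CNG-channel membrane depolarization by fluorescent dye (emission 590 nm), 30 min after compound, following 60 min dye loading containing 100 uM RO 20-1724 at room temperature. Cells: TSHR/CNG HEK 293, with parental CNG HEK 293 as control.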
The depositor's hits bear a star; ? = inconclusive; . = no result shown; ! = repeats disagree; [ ] = another dose, or the depositor's remark. Unless noted, calls come from the whole dose curve; as a rule, active = well fitted curve in the direction sought with a large enough effect; inconclusive = small, poorly fitted or top-dose-only effect, or another doubt; inactive = no such curve, though single readings can be large; an effect the other way counts as inactive or inconclusive. Potency is the fitted concentration of half-maximal effect.

SMILES	PK Bst	ERK AVP inh	FLuc inh	GBA mod	HEK293 cAMP ctrl	TSHR agonist
N#Cc1ccc(CN2CCCC3(CCN(C(=O)Oc4ccccc4)CC3)C2)cc1	.	4%	0%[11.4 µM]	.	16µM*	?
O=C(O)c1cc2ccccc2oc1=O	.	.	1%	.	20µM*	?
CCC(COC(=O)c1cc(OC)c(OC)c(OC)c1)(c1ccccc1)N(C)C (stereo not given)	>11	32µM*	0%[25.5 µM]	.	.	.
O=C1Nc2ccccc2C2(CCN(CCc3ccc(C(F)(F)F)cc3)CC2)O1	.	16µM*	.	.	?	?
O=C(Nc1ccc([As](=O)(O)O)cc1)Nc1cccc(Cl)c1Cl	.	21%[11.5 µM]	-1%[11.4 µM]	.	7%[11.4 µM]	6%[11.4 µM]
C[C@H]1CC[C@@]2(NC1)O[C@@H]1C[C@@H]3[C@@H]4CC=C5C[C@@H](O)CC[C@]5(C)[C@@H]4CC[C@]3(C)[C@H]1[C@@H]2C	.	12%[11.5 µM]	1%[11.4 µM]	.	2%[11.4 µM]	-5%[11.4 µM]
O=c1[nH]c2ccccc2n1CCCN1CCC(n2c(=O)[nH]c3cc(Cl)ccc32)CC1	>26	?	1%[25.5 µM]	.	16µM*!	?
CCn1nc(-c2cccs2)nc2c(=O)n(C)c(=O)nc1-2	>57	8%	0%	>77	3.2µM*	?
N[C@]1(C(=O)O)CC[C@@H](C(=O)O)C1	.	.	-8%	.	-2%	.
Cc1ccc(-c2nc3ccccc3c(=O)n2-n2cccc2)cc1	>57	-27%	2%	>77	24%	.
CC(C)[C@]1(NC(=O)[C@H]2C=C3c4cccc5[nH]cc(c45)C[C@H]3N(C)C2)O[C@@]2(O)[C@H]3CCCN3C(=O)[C@H](Cc3ccccc3)N2C1=O	.	.	-3%[11.4 µM]	.	-22%	-13%
C[C@@]12CCC3C(CCC4=CC(=O)CC[C@]43C)C1CCC2O (stereo not given in full)	.	32µM*	.	.	.	.
CN(C)c1ccc(Cc2ccc(N(C)C)cc2)cc1	.	?	.	.	-33%	?
C[C@]1(C(=O)O)[C@@H]2CC[C@@H](O2)[C@@]1(C)C(=O)O	.	7.9µM*	2%	.	16%	9%
CN1[C@@H]2CC[C@H]1CC(OC(c1ccc(F)cc1)c1ccc(F)cc1)C2 (stereo not given in full)	.	-2%	-1%	.	32µM*	?
Cc1cccc(-c2nc3ccccc3c(=O)n2-n2cccc2)c1	.	?	1%	.	4µM*	?
Cc1ccc(C(=O)Nc2nc3ccccc3n2CCN2CCCC2)cc1	.	?	13µM*	.	-72%	?
O=C(Oc1ccccc1)N1CCC2(CCCN(Cc3ccccc3)C2)CC1	.	10%	1%[11.4 µM]	.	?	?
CCN[C@]1(c2cccs2)CCCCC1=O	.	-29%[25.7 µM]	1%[25.5 µM]	.	6%[25.6 µM]	5µM*
N#CSCSC#N	.	16µM*	.	.	-14%	?
CCN(CC)c1ncnc2c1ncn2[C@@H]1O[C@@H](COP(=O)(O)OP(=O)(O)C(Br)(Br)P(=O)(O)O)[C@H](O)[C@@H]1O	.	9%	3%	.	24%	8%
CC(C)CCn1c(N)c(C(=O)OCC2CCCO2)c2nc3ccccc3nc21 (stereo not given)	>57	-29%	-3%	>77	20µM*	?
O=C(Oc1ccccc1)N1CCC[C@@]2(CCN(Cc3cc(C(F)(F)F)cc(C(F)(F)F)c3)C2)C1	.	9%	1%[11.4 µM]	.	16µM*	?
CC(C)NC[C@H](O)c1ccc(N)c(C#N)c1	.	?	-1%	.	0.005µM*	?
O=[N+]([O-])c1cccc(O)c1	.	13%	.	.	?	?
SMILES	PK Bst	ERK AVP inh	FLuc inh	GBA mod	HEK293 cAMP ctrl	TSHR agonist
CN(C(=O)Cc1ccccc1)[C@H](CN1CCCC1)c1ccccc1	.	14%	0%	.	32µM*	?
N#C/C(=C\c1ccc(O)c(O)c1)C(N)=S	.	16µM*!	25µM*!	.	?	?
COc1cc2c(cc1OC)[C@@]13CCN4C=C5CCO[C@H]6CC(=O)N2[C@@H]1[C@@H]6[C@H]5C[C@H]43	.	-1%[11.5 µM]	2%[11.4 µM]	.	-6%[11.4 µM]	3%[11.4 µM]
O=C(O)[C@H]1CCN1	.	-6%	4%	.	-15%	9%
COC(=O)[C@@]1(Cc2ccccc2)[C@H]2c3cc(C(=O)N(C)C)[nH]c3C[C@H]2CN1C(=O)c1ccccc1	.	2%	.	.	?	?
c1ccc(N2CCCC3(CCNCC3)C2)nc1	.	-20%	2%[11.4 µM]	.	16µM*	?
Oc1c(Cl)c(Cl)c(Cl)c(Cl)c1Cl	.	28%	.	.	32µM*	?
NNCc1cccc(O)c1	.	?	32µM*	.	7%	3%
CCOC(=O)c1c(N)n(Cc2ccco2)c2nc3ccccc3nc12	.	7%	-5%	.	?	?
O=C(O)c1cc[c]([Hg][Cl])cc1	.	19%	16µM*	.	8%	.
COCCOC(=O)c1c(N)n(Cc2ccccc2)c2nc3ccccc3nc12	>57	-11%	0%	?	16µM*	?
CN1[C@@H]2CC[C@H]1CC(O[C@@H](c1ccccc1)c1ccccc1N)C2 (stereo not given in full)	.	-7%	1%	.	-3%	21%
O=C1C[C@@H]2OCC=C3CN4CC[C@]56c7ccccc7N1[C@H]5[C@@H]2[C@H]3C[C@@H]46	.	.	2%[11.4 µM]	.	6%	7%
C=CCN1CC[C@]23c4c5ccc(O)c4O[C@@H]2C(=O)CC[C@@]3(O)[C@H]1C5	.	6%	2%	.	10%	3%
COC(=O)c1cn(CCOc2ccccc2)c2ccccc12	>57	13%	-6%	.	20µM*	?
CC(C)c1ccc2c(c1)CC[C@@H]1[C@@](C)(CN)CCC[C@@]21C	.	.	1%[11.4 µM]	.	-30%	?
O=C1OCCN1P(=O)(c1ccccc1)c1ccccc1	.	-2%	1%	.	10%	-10%
CNC[C@H](O)c1ccc(O)cc1	.	0%[25.7 µM]	-5%[25.5 µM]	.	-2%[25.6 µM]	-4%[25.6 µM]
C#CCN[C@@H](C)Cc1ccccc1	.	-15%	1%	.	5%	.
O=C(O)c1cccc(Cl)c1	.	-14%	.	.	17%	-9%
c1ccc(N2CCCC3(CCNCC3)C2)cc1	.	-8%	-1%[11.4 µM]	.	?	?
CNc1ccc2oc(C[C@H]3O[C@]4(CC[C@H]3C)O[C@H]([C@H](C)C(=O)c3ccc[nH]3)[C@H](C)C[C@H]4C)nc2c1C(=O)O	.	5µM*	0%	.	11%	-1%
CC(C)c1ccc(C(O)(C(=O)O)c2ccc(C(C)C)cc2)cc1	.	2%[11.5 µM]	4%[11.4 µM]	.	14%[11.4 µM]	7%[11.4 µM]
CC(=O)[C@@H]1CC[C@H]2[C@H]3CC[C@H]4C[C@@H](O)CC[C@]4(C)[C@@H]3CC[C@]12C	.	-9%	2%	.	8%	12%
COC(=O)[C@@]1(Cc2ccccc2)[C@H]2c3cc(C(=O)N(C)C)n(C)c3C[C@H]2CN1C(=O)c1ccccc1	.	2%	.	.	25µM*	?
COc1cc2c(C(=O)N3CCN(C)CC3)c(C)n(C)c2cc1Br	>57	-14%	-4%	>77	20µM*	?
CCCCn1c(NC(=O)c2ccco2)c(C(=O)OCC)c2nc3ccccc3nc21	>57	-4%	2%	>77	6.3µM*	?
ClC1=C(Cl)C2(Cl)C3C4CC(C5OC45)C3C1(Cl)C2(Cl)Cl (stereo not given)	.	13%	.	.	21%	25µM*
